In ChEMBL document CHEMBL4303097 (2020):
The full ranking holds about 1,500 compounds; the median of “Inhibition index” is about 0.17, and the highest 2% start at about 1.3. The list comes from a sample in which the highest values are over-represented; it also holds similar structures and randomly drawn compounds.

system: SARS-CoV-2; assay: Inhibition of cell viability relative to arbidol control (inhibition index > 1 indicates higher activity) measured by fluorescence (OD590nm) in Vero E6 cells infected with SARS-CoV-2 (strain BavPat1) at MOI 0.002 after 72hrs; format: functional, Chlorocebus sabaeus, Vero C1008

SMILES	Inhibition index
CC(C(=O)[O-])c1cccc(Oc2ccccc2)c1.CC(C(=O)[O-])c1cccc(Oc2ccccc2)c1.O.O.[Ca+2] (stereo not given) [FENOPROFEN CALCIUM]	0.03953
Cl.NC1CCN(c2nc3c(cc2F)c(=O)c(C(=O)O)cn3-c2ccc(F)cc2F)C1 (stereo not given)	0.1095
C/C(=C(/CCO)SSCC1CCCO1)N(C=O)Cc1cnc(C)nc1N.Cl (stereo not given)	1.385
CN(C)CCC(c1ccc(Br)cc1)c1ccccn1.O=C(O)/C=C\C(=O)O (stereo not given) [BROMPHENIRAMINE MALEATE]	0.3833
CC[C@H]1OC(=O)[C@H](C)[C@@H](O[C@H]2C[C@@](C)(OC)[C@@H](O)[C@H](C)O2)[C@H](C)[C@@H](O[C@@H]2O[C@H](C)C[C@H](N(C)C)[C@H]2O)[C@](C)(O)C[C@@H](C)[C@@H]2N[C@@H](COCCOC)O[C@H]([C@H]2C)[C@]1(C)O [DIRITHROMYCIN]	0.105
Cl.O=C(OCC(O)CO)c1ccccc1Nc1ccnc2cc(Cl)ccc12 (stereo not given)	0.07624
C#CCN(C)[C@H](C)Cc1ccccc1.Cl [SELEGILINE HYDROCHLORIDE]	0.2358
CC[C@@H]([C@H](C)O)n1ncn(-c2ccc(N3CCN(c4ccc(OC[C@@H]5CO[C@@](Cn6cncn6)(c6ccc(F)cc6F)C5)cc4)CC3)cc2)c1=O.O	0.639
CNC1(C)C2CCC(C2)C1(C)C.Cl (stereo not given) [MECAMYLAMINE HYDROCHLORIDE]	0.674
CCC(=O)OC(OP(=O)(CCCCc1ccccc1)CC(=O)N1C[C@H](C2CCCCC2)C[C@H]1C(=O)O)C(C)C (stereo not given in full)	1.038
CN(C)CCOC(=O)C(c1ccccc1)C1(O)CCCC1.Cl (stereo not given) [CYCLOPENTOLATE HYDROCHLORIDE]	1.136
Cc1ccc(/C(=C\CN2CCCC2)c2ccccn2)cc1.Cl	0.8569
CC#C[C@]1(O)CC[C@H]2[C@@H]3CCC4=CC(=O)CCC4=C3[C@@H](c3ccc(N(C)C)cc3)C[C@@]21C [MIFEPRISTONE]	0.1807
CN[C@@H]1[C@H](O)[C@H](NC)[C@H]2O[C@@]3(O)C(=O)C[C@@H](C)O[C@H]3O[C@@H]2[C@H]1O.Cl.Cl	0.1494
O=C(NC1CCN(CCCCC2(C(=O)NCC(F)(F)F)c3ccccc3-c3ccccc32)CC1)c1ccccc1-c1ccc(C(F)(F)F)cc1 [LOMITAPIDE]	-0.295
C[C@]12CC[C@@H]3c4ccc(O)cc4C[C@@H](CCCCCCCCC[S+]([O-])CCCC(F)(F)C(F)(F)F)[C@H]3[C@@H]1CC[C@@H]2O (stereo not given in full) [FULVESTRANT]	0.187
N=C(N)NCCN1CCCCCCC1.N=C(N)NCCN1CCCCCCC1.O=S(=O)(O)O [GUANETHIDINE SULFATE]	0.04902
Nc1nc(/C(=C/CC(=O)O)C(=O)N[C@@H]2C(=O)N3C(C(=O)O)=CCS[C@H]23)cs1 [CEFTIBUTEN]	0.07268
CC(=O)OCC(=O)[C@@]12OC3(CCCC3)O[C@@H]1C[C@H]1[C@@H]3CCC4=CC(=O)C=C[C@]4(C)[C@@]3(F)[C@@H](O)C[C@@]12C [AMCINONIDE]	0.9715
CCCCc1cc2ccccc2c(OCCN(C)C)n1.Cl [DIMETHISOQUIN HYDROCHLORIDE]	-0.1351

SMILES	Inhibition index
CC(=O)OCC(=O)[C@@]12OC(C)(C)O[C@@H]1C[C@H]1[C@@H]3C[C@H](F)C4=CC(=O)C=C[C@]4(C)[C@@]3(F)[C@@H](O)C[C@@]12C [FLUOCINONIDE]	0.2896
C=CCc1ccccc1OCC(O)CNC(C)C.Cl (stereo not given) [ALPRENOLOL HYDROCHLORIDE]	0.02886
CC(CCc1ccccc1)NC(C)C(O)c1ccc(O)cc1 (stereo not given) [NYLIDRIN]	1.263
CC1(C)S[C@@H]2[C@H](NC(=O)[C@H](N)c3ccc(O)cc3)C(=O)N2[C@H]1C(=O)O [AMOXICILLIN]	0.1371
CN1[C@@H]2CC[C@H]1C[C@@H](OC1c3ccccc3CCc3ccccc31)C2.O=C(O)CC(O)(CC(=O)O)C(=O)O [DEPTROPINE CITRATE]	-0.3511
COCCCOc1ccnc(C[S+]([O-])c2nc3ccccc3[nH]2)c1C.[Na+] (stereo not given)	0.5892
CCOCCn1c(N2CCCN(C)CC2)nc2ccccc21.O=C(O)/C=C/C(=O)O.O=C(O)/C=C/C(=O)O [EMEDASTINE DIFUMARATE]	0.1648
COCCc1ccc(OCC(O)CNC(C)C)cc1.COCCc1ccc(OCC(O)CNC(C)C)cc1.O=C(O)C(O)C(O)C(=O)O (stereo not given) [METOPROLOL TARTRATE]	0.03331
O=C1Nc2ccc(Cl)cc2[C@@](C#CC2CC2)(C(F)(F)F)O1 [EFAVIRENZ]	-0.107
C[C@]12CC[C@@H]3c4ccc(O)cc4CC[C@H]3[C@@H]1C[C@@H](O)[C@@H]2O [ESTRIOL]	0.6126
CC1(C)O[C@@H]2C[C@H]3[C@@H]4CCC5=CC(=O)C=C[C@]5(C)[C@H]4[C@@H](O)C[C@]3(C)[C@]2(C(=O)CO)O1 [DESONIDE]	1.58
CCc1ccc(C(=O)C(C)CN2CCCCC2)cc1.Cl (stereo not given)	1.254
CN(C)CCC=C1c2ccccc2C=Cc2ccccc21.Cl [CYCLOBENZAPRINE HYDROCHLORIDE]	0.6333
CN[C@@H]1[C@@H](O)[C@@H](O[C@@H]2[C@@H](O)[C@H](O[C@H]3O[C@H](CN)CC[C@H]3N)[C@@H](N)C[C@H]2N)OC[C@]1(C)O.CN[C@@H]1[C@@H](O)[C@@H](O[C@@H]2[C@@H](O)[C@H](O[C@H]3O[C@H]([C@@H](C)N)CC[C@H]3N)[C@@H](N)C[C@H]2N)OC[C@]1(C)O.CN[C@@H]1[C@@H](O)[C@@H](O[C@@H]2[C@@H](O)[C@H](O[C@H]3O[C@H]([C@@H](C)NC)CC[C@H]3N)[C@@H](N)C[C@H]2N)OC[C@]1(C)O.O=S(=O)(O)O	0.01806
CC1=C(/C=C/C(C)=C/C=C/C(C)=C/C(=O)O)C(C)(C)CCC1 [TRETINOIN]	0.999
CCOC(=O)C(C)(N)Cc1cc(I)c(Oc2cc(I)c(O)c(I)c2)c(I)c1.Cl (stereo not given)	0.3664
CCOc1ccc2nc(S(N)(=O)=O)sc2c1 [ETHOXZOLAMIDE]	2.099
CC(=O)O.O=C(NCC1CCCCN1)c1cc(OCC(F)(F)F)ccc1OCC(F)(F)F (stereo not given) [FLECAINIDE ACETATE]	0.049
Cc1cc(O)c(C(=O)N[C@@H](C(=O)N[C@@H]2C(=O)N3C(C(=O)O)=C(CSc4nnnn4C)CS[C@H]23)c2ccc(O)cc2)cn1 [CEFPIRAMIDE]	0.7171
CC1(C)S[C@@H]2[C@H](NC(=O)C(C(=O)O)c3ccsc3)C(=O)N2[C@H]1C(=O)[O-].[Na+] (stereo not given in full)	0.09416

SMILES	Inhibition index
CN1CCC(=C2c3ccccc3CC(=O)c3sccc32)CC1.O=C(O)/C=C/C(=O)O [KETOTIFEN FUMARATE]	0.837
Cl.NCCc1ccc(O)c(O)c1 [DOPAMINE HYDROCHLORIDE]	1.056
Cc1cccc(C)c1NC(=O)CC12CCCN1CCC2.Cl	0.08672
NC(=O)c1cc[n+](CC2=C(C(=O)O)N3C(=O)[C@@H](NC(=O)[C@@H](c4ccccc4)S(=O)(=O)O)[C@H]3SC2)cc1.O.[Na+]	0.1703
Cl.N=C(N)NC(=N)NCCc1ccccc1 [PHENFORMIN HYDROCHLORIDE]	-0.07157
Cl.N/C(=N\C(=O)c1nc(Cl)c(N)nc1N)NCc1ccccc1 [BENZAMIL HYDROCHLORIDE]	-0.07365
CC(=O)[C@H]1CC[C@H]2[C@@H]3C=CC4=CC(=O)CC[C@@]4(C)[C@@H]3CC[C@]12C [DYDROGESTERONE]	0.5447
CCN(CC)CCCC(C)Nc1ccnc2cc(Cl)ccc12.O=P(O)(O)O.O=P(O)(O)O (stereo not given) [CHLOROQUINE PHOSPHATE]	1.351
Br.COc1ccc2c3c1O[C@H]1C[C@@H](O)C=C[C@@]31CCN(C)C2 [GALANTAMINE HYDROBROMIDE]	0.03283
CC[C@H]1OC(=O)[C@H](C)[C@@H](O[C@H]2C[C@@](C)(OC)[C@@H](O)[C@H](C)O2)[C@H](C)[C@@H](O[C@@H]2O[C@H](C)C[C@H](N(C)C)[C@H]2O)[C@](C)(O)C[C@@H](C)C(=O)[C@H](C)[C@@H](O)[C@]1(C)O [ERYTHROMYCIN]	0.0005254
CC[C@H](C)[C@H](NC(=O)[C@H](Cc1ccc(O)cc1)NC(=O)[C@@H](NC(=O)[C@H](CCCNC(=N)N)NC(=O)[C@@H](N)CC(=O)O)C(C)C)C(=O)N[C@@H](Cc1c[nH]cn1)C(=O)N1CCC[C@H]1C(=O)N[C@@H](Cc1ccccc1)C(=O)O.O=C(O)C(F)(F)F	0.4608
CC(=O)[C@H]1CC[C@H]2[C@@H]3CC[C@H]4C[C@H](O)CC[C@]4(C)[C@H]3C(=O)C[C@]12C [ALFAXALONE]	0.7131
CC(C)(C)C(=O)OCOC(=O)[C@@H]1N2C(=O)[C@@H](NC(=O)[C@H](N)c3ccccc3)[C@H]2SC1(C)C [PIVAMPICILLIN]	0.3125
CCc1c(C)[nH]c2c1C(=O)C(CN1CCOCC1)CC2.Cl (stereo not given) [MOLINDONE HYDROCHLORIDE]	0.4807
CC(=O)[C@H]1CC[C@H]2[C@@H]3CCC4=CC(=O)CC[C@]4(C)[C@H]3CC[C@]12C [PROGESTERONE]	0.4087
COc1ccc(CC2c3cc(OC)c(OC)cc3CC[N+]2(C)CCC(=O)OCCCCCOC(=O)CC[N+]2(C)CCc3cc(OC)c(OC)cc3C2Cc2ccc(OC)c(OC)c2)cc1OC.O=S(=O)([O-])c1ccccc1.O=S(=O)([O-])c1ccccc1 (stereo not given) [ATRACURIUM BESYLATE]	0.8693
Nc1ncnc2c1ncn2[C@@H]1O[C@H](COP(=O)(O)O)[C@@H](O)[C@H]1O.O	0.1161
CC(=O)[C@H]1CC[C@H]2[C@@H]3CC=C4C[C@@H](O)CC[C@]4(C)[C@H]3CC[C@]12C [PREGNENOLONE]	1.659
CC[C@H]1OC(=O)[C@H](C)[C@@H](O[C@H]2C[C@@](C)(OC)[C@@H](O)[C@H](C)O2)[C@H](C)[C@@H](O[C@@H]2O[C@H](C)C[C@H](N(C)C)[C@H]2O)[C@](C)(OC)C[C@@H](C)C(=O)[C@H](C)[C@@H](O)[C@]1(C)O [CLARITHROMYCIN]	0.8598
CC(C)(CO)[C@@H](O)C(=O)NCCCC(=O)O.CC(C)(CO)[C@@H](O)C(=O)NCCCC(=O)O.[Ca+2]	0.08003
